These results are taken from PubChem BioAssay (EPA / NIEHS).

Active and inactive are the calls of the source. Rule for the calls: active = hit-call score of the fitted dose curve at least 0.9, where 1 is the maximum; inactive = score below 0.9.

Holding throughout (settings): mRNA level, 48 h; actives raise or lower the signal
Read-out in test [1]: Bcl-2 (BAX) gene, BAX (gene 581)
Kind of test: LTEA_HepaRG_BAX: Life Technologies and Expression Analysis (LTEA) Assay for Bcl-2 (BAX) gene using HepaRG (AID 2283470). The gist of the method: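 Gene expression measured by Fluidigm qRT-PCR with three housekeeping genes for normalisation. HepaRG cells, plated 48 h beforehand, treated 48 h at up to 100 uM (8-point, half-log) in 0.5% DMSO. Bidirectional fitting versus DMSO.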

Read-out in test [2]: adenosine kinase (ADK) gene, ADK (gene 132)
Kind of test: LTEA_HepaRG_ADK: Life Technologies and Expression Analysis (LTEA) Assay for adenosine kinase (ADK) gene using HepaRG (AID 2283471). The gist of the method: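 HepaRG (human liver), 48 h chemical exposure, 8-pt half-log series, top 100 uM, 0.5% DMSO vehicle. Readout: ADK mRNA by qRT-PCR vs housekeeping genes; bidirectional curve fit relative to DMSO baseline.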

Read-out in test [3]: Alpha-fetoprotein (AFP) gene, AFP (gene 174)
The experiment in a line: LTEA_HepaRG_AFP: Life Technologies and Expression Analysis (LTEA) Assay for Alpha-fetoprotein (AFP) gene using HepaRG (AID 2283472). The gist of the method: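 AFP transcript measured by TaqMan qRT-PCR with three housekeeping genes for normalization, after 48 h chemical treatment of HepaRG cells (top 100 uM, half-log steps, 0.5% DMSO). Gain or loss fitted against vehicle.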

Read-out in test [4]: Apoptosis regulator Bcl-2 (Homo sapiens) (UniProt P10415)
Kind of test: LTEA_HepaRG_BCL2: Life Technologies and Expression Analysis (LTEA) Assay for Bcl-2 gene using HepaRG (AID 2283475). The method in brief: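 qRT-PCR of BCL2 transcript, normalized to three housekeeping genes (ACTB, GAPDH, POLR2A), after 48 h chemical exposure of HepaRG cells; concentrations top 100 uM with half-log dilutions, 0.5% DMSO vehicle, duplicates; changes up or down fitted relative to vehicle.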

Read-out in test [5]: Bcl-2 (BID) gene, BID (gene 637)
The experiment in a line: LTEA_HepaRG_BID: Life Technologies and Expression Analysis (LTEA) Assay for Bcl-2 (BID) gene using HepaRG (AID 2283476). The gist of the method:
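Duplicate 48 h treatments of HepaRG cells in serum-free induction medium spanned 100 uM downward in half-log steps, 0.5% DMSO. Transcript change quantified by qRT-PCR against three housekeeping genes, fitted up or down versus DMSO.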

Read-out in the next test: Caspase-3 (Homo sapiens) (UniProt P42574)
Kind of test: LTEA_HepaRG_CASP3: Life Technologies and Expression Analysis (LTEA) Assay for cysteine-aspartic acid protease (CASP3) using HepaRG (AID 2283477). The gist of the method:
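Read-out is CASP3 mRNA level by TaqMan qRT-PCR in human HepaRG cells after 48 h chemical exposure. Eight half-log concentrations topping at 100 uM were tested in 0.5% DMSO; gain or loss was fitted relative to DMSO.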

Read-out in test [6]: Cytochrome P450 (CYP24A1), CYP24A1 (gene 1591)
Kind of test: LTEA_HepaRG_CYP24A1: Life Technologies and Expression Analysis (LTEA) Assay for Cytochrome P450 (CYP24A1) using HepaRG (AID 2283478). The method in brief:
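HepaRG, 48 h chemical exposure, 8-pt half-log CRC from 100 uM, 0.5% DMSO vehicle, duplicates. Endpoint: CYP24A1 mRNA by Fluidigm TaqMan qRT-PCR, normalized ACTB/GAPDH/POLR2A; gain/loss fit vs DMSO.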

Read-out in test [7]: Cytochrome P450 (CYP1A2), CYP1A2 (gene 1544)
Kind of test: LTEA_HepaRG_CYP1A2: Life Technologies and Expression Analysis (LTEA) Assay for Cytochrome P450 (CYP1A2) using HepaRG (AID 2283479). The method in brief:
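CYP1A2 transcript induction or loss, quantified by Fluidigm qRT-PCR against three housekeeping genes, was fitted bidirectionally against 0.5% DMSO controls. Human HepaRG cells received eight half-log concentrations from 100 uM over 48 h.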

Read-out in test [8]: cysteine-aspartic acid protease (CASP8), CASP8 (gene 841)
Kind of test: LTEA_HepaRG_CASP8: Life Technologies and Expression Analysis (LTEA) Assay for cysteine-aspartic acid protease (CASP8) using HepaRG (AID 2283480). The method in brief: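 Concentration-response in duplicate up to 100 uM (half-log steps, 0.5% DMSO) on differentiated HepaRG cultures for 48 h. Expression change of CASP8 mRNA is determined by TaqMan qRT-PCR with housekeeping-gene normalization.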

Read-out in test [9]: Cytochrome P450 (CYP2B6), CYP2B6 (gene 1555)
Kind of test: LTEA_HepaRG_CYP2B6: Life Technologies and Expression Analysis (LTEA) Assay for Cytochrome P450 (CYP2B6) using HepaRG (AID 2283481). The method in brief: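 HepaRG cells plated 48 h, switched to serum-free induction medium, then dosed 48 h (8 points, half-log from 100 uM, 0.5% DMSO). RNA isolated; CYP2B6 expression measured by qRT-PCR; gain or loss fitted relative to DMSO.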

Read-out in test [10]: Cytochrome P450 2C19 (Homo sapiens) (UniProt P33261)
Kind of test: LTEA_HepaRG_CYP2C19: Life Technologies and Expression Analysis (LTEA) Assay for CYP2C19 using HepaRG (AID 2283482). The method in brief: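 Transcript levels of CYP2C19 were quantified by qRT-PCR after HepaRG cells were treated for 48 hours with test chemicals up to 100 uM (eight half-log concentrations, 0.5% DMSO vehicle). Gain or loss of signal was fitted relative to DMSO.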

Read-out in a further test: CYP2C8 (gene 1558)
Kind of test: LTEA_HepaRG_CYP2C8: Life Technologies and Expression Analysis (LTEA) Assay for CYP2C8 using HepaRG (AID 2283483). The gist of the method:
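This is a transcriptional endpoint in HepaRG cultures: 48 h exposure, highest concentration 100 uM. CYP2C8 mRNA is quantified by TaqMan qRT-PCR.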

Read-out in another test: CYP2C9 (gene 1559)
The experiment in a line: LTEA_HepaRG_CYP2C9: Life Technologies and Expression Analysis (LTEA) Assay for CYP2C9 using HepaRG (AID 2283484). The method in brief: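 Eight-point concentration-response (highest 100 uM, half-log dilutions) in HepaRG cells for 48 h; CYP2C9 expression by qRT-PCR normalized to ACTB, GAPDH, POLR2A. Bidirectional fit, DMSO baseline.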

Read-out in another test: CYP2E1 (gene 1571)
Kind of test: LTEA_HepaRG_CYP2E1: Life Technologies and Expression Analysis (LTEA) Assay for CYP2E1 using HepaRG (AID 2283485). The gist of the method: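 CYP2E1 transcript measured by Fluidigm qRT-PCR against three housekeeping genes in human HepaRG cells treated 48 h (top 100 uM, half-log steps, 0.5% DMSO vehicle). Gain or loss fitted relative to DMSO baseline.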

Read-out in the next test: CYP4A11 (gene 1579)
The experiment in a line: LTEA_HepaRG_CYP4A11: Life Technologies and Expression Analysis (LTEA) Assay for CYP4A11 using HepaRG (AID 2283486). The method in brief:
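HepaRG, 48 h chem exposure, 8 conc (100 uM top, half-log), 0.5% DMSO vehicle; qRT-PCR readout, housekeeping-gene normalized; bidirectional curve fit vs DMSO baseline.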

Read-out in test [11]: Cytochrome P450 3A4 (Homo sapiens) (UniProt P08684)
Kind of test: LTEA_HepaRG_CYP3A4: Life Technologies and Expression Analysis (LTEA) Assay for CYP3A4 using HepaRG (AID 2283487). The gist of the method:
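CYP3A4 transcript measured by TaqMan qRT-PCR and normalized to three housekeeping genes after 48 h chemical exposure of human HepaRG cells. Top concentration 100 uM, half-log steps, 0.5% DMSO vehicle; gain or loss fitted against DMSO baseline.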

Read-out in test [12]: DNA damage-inducible transcript 3 (DDIT3), DDIT3 (gene 1649)
The experiment in a line: LTEA_HepaRG_DDIT3: Life Technologies and Expression Analysis (LTEA) Assay for DNA damage-inducible transcript 3 (DDIT3) using HepaRG (AID 2283488). The gist of the method:
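DDIT3 transcript was quantified by qRT-PCR with ACTB/GAPDH/POLR2A normalization after 48 h chemical treatment of differentiated HepaRG cells in 0.5% DMSO. Dosing was eight-point, half-log, top 100 uM, duplicate wells. Curves fitted bidirectionally versus DMSO.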

Read-out in test [13]: Pro-epidermal growth factor (Homo sapiens) (UniProt P01133)
The experiment in a line: LTEA_HepaRG_EGF: Life Technologies and Expression Analysis (LTEA) Assay for Epidermal growth factor (EGF) using HepaRG (AID 2283489). The gist of the method: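 HepaRG, 48 h dosing, 100 uM top, half-log x8, 0.5% DMSO. Readout: TaqMan qRT-PCR (Fluidigm array), housekeeping-normalized. Gain or loss of signal fit vs DMSO.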

Read-out in test [14]: Apolipoprotein A-V (APOA5) gene, APOA5 (gene 116519)
Kind of test: LTEA_HepaRG_APOA5: Life Technologies and Expression Analysis (LTEA) Assay for Apolipoprotein A-V (APOA5) gene using HepaRG (AID 2283474). The gist of the method: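 Readout is APOA5 transcript level by qRT-PCR on Fluidigm dynamic arrays, normalized to three housekeeping genes. HepaRG cultures received chemicals for 48 h at up to 100 uM (half-log steps, 0.5% DMSO), with gain or loss scored relative to DMSO.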

Chain of Caspase-3 (Homo sapiens) (P42574 whole entry, looked up): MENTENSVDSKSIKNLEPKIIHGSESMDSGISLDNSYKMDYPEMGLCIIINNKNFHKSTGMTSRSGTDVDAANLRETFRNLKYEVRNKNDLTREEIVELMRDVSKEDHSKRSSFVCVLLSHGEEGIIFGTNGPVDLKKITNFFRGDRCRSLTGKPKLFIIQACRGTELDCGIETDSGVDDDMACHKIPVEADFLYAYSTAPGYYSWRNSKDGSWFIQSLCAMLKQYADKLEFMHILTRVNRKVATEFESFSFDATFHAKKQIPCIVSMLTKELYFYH
Chain of Cytochrome P450 2C19 (Homo sapiens) (P33261 whole entry, looked up): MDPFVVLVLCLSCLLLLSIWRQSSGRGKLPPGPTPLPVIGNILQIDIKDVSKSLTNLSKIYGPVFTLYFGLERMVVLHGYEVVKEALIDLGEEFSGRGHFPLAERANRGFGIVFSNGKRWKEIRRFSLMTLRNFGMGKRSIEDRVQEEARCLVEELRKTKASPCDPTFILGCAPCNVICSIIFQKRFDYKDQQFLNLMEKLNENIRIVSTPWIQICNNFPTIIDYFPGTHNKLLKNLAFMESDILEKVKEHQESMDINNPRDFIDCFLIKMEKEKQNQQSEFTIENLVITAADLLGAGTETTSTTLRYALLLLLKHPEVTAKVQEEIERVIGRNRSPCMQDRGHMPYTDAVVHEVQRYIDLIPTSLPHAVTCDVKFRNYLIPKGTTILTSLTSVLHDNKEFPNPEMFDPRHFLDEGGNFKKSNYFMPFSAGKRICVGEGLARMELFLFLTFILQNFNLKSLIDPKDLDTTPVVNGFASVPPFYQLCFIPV
Chain of Apoptosis regulator Bcl-2 (Homo sapiens) (P10415 whole entry, looked up): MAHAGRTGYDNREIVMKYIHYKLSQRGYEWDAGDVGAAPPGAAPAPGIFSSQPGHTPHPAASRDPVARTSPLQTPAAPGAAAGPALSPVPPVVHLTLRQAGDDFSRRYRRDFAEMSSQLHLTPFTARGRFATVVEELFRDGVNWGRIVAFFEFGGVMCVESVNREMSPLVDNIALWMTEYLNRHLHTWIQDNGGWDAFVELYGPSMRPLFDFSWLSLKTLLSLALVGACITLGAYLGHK
Chain of Cytochrome P450 3A4 (Homo sapiens) (P08684 whole entry, looked up): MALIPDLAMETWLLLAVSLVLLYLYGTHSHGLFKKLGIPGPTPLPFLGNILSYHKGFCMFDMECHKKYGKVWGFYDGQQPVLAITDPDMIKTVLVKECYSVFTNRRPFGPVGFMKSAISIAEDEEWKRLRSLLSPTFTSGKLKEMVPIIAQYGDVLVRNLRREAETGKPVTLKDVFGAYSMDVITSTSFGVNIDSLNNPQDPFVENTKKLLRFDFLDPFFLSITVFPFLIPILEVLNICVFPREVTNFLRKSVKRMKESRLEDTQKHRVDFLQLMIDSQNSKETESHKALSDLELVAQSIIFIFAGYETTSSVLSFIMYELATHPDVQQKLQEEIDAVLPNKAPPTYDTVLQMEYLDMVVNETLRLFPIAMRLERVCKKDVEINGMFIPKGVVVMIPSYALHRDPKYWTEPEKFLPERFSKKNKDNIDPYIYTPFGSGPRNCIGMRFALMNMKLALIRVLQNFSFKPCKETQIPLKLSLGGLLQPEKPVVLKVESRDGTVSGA

Regarding `OC12N=C(c3ccccc3)SC1Cc1cc(Cl)ccc12` (stereo not drawn), the result (in [1]; in [2]; in [5]; with Caspase-3 (Homo sapiens); in [6]; in test [8]) was inactive. In addition, the outcome in [13] was inactive. Besides, the AC50 in test [3] is 36.4 µM (active); in test [4], 20.3 µM (active); in test [7], 1.25 µM (active); in test [9], 11.6 µM (active); in [10], 80.4 µM (active); with CYP2C8 (gene 1558), 39.6 µM (active). The AC50 was 37.7 µM (active) with CYP2C9 (gene 1559); 16 µM (active) with CYP2E1 (gene 1571); 49 µM (active) in the test with CYP4A11 (gene 1579); 81.3 µM (active) in test [11]; 2.33 µM (active) in test [12].

For the molecule `CN1C(=O)N(c2ccccc2Br)Cc2cnc(Nc3ccc4c(c3)OCC(CO)O4)nc21` (stereo not drawn), the AC50 in test [1] was 12.9 µM (active); in test [2], 88.9 µM (active); in test [3], 23.1 µM (active); in test [14] it was 90.3 µM (active); in [4], 89.1 µM (active); in [5], 70.7 µM (active). Besides, the AC50 with Caspase-3 (Homo sapiens) is 66.4 µM (active); in [7], 90.9 µM (active); in test [8], 85.8 µM (active); in test [9], 74.3 µM (active); in [10], 35.4 µM (active); with CYP2C9 (gene 1559) it was 32.7 µM (active). Also, the AC50 in the test with CYP2E1 (gene 1571) is 35 µM (active); in the test with CYP4A11 (gene 1579), 50 µM (active); in test [11], 89.6 µM (active); in test [12], 40.5 µM (active). For the same molecule, the call (with CYP2C8 (gene 1558); in [13]) was inactive.

Consider `Cc1occc1C(=O)Nc1ccc(C(=O)N2CCC(F)(F)/C(=C\C(=O)N3CCC(N4CCCCC4)CC3)c3ccccc32)cc1`, for which the outcome (in [1]; in [2]; in test [4]; in test [5]; with Caspase-3 (Homo sapiens); in test [8]) was inactive. Moreover, the result in [13] was inactive. Besides, the AC50 in test [3] was 44.8 µM (active); in test [14] it was 39 µM (active); in test [7], 18.4 µM (active); in [9], 47.4 µM (active); in test [10], 43.7 µM (active); in the test with CYP2C8 (gene 1558) it was 56.5 µM (active). Further, the AC50 with CYP2C9 (gene 1559) is 44.2 µM (active); with CYP2E1 (gene 1571), 31.2 µM (active); with CYP4A11 (gene 1579), 49 µM (active); in [12], 42.3 µM (active).
